Several values for one entry are separate records, joined by “and”; a condition that tells them apart may be missing. Identical values can stand only once.
Test system: HT29 RNF43 G659fs (RNF43 659mut, CRISPR-edited)
Test: cell viability activity relative to DMSO (negative = inhibition); higher = more viable cells (less growth inhibition)
Conditions: 5 µM; 96 h
Procedure: (§1)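 Broad Repurposing Library primary screen at a single dose of 5 uM. HT29 sg-Ctrl and HT29 RNF43 G659fs CRISPR-edited isogenic cells were seeded at 2500 cells/well in 384-well plates in duplicate and treated for 96 h. Viability was read by CellTiter-Glo and reported as % activity relative to DMSO, with MG132 as the positive control (negative = growth inhibition).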

| Structure (SMILES) | cell viability activity |
| --- | --- |
| COC(=O)Nc1nc2cc(C(=O)c3ccc(F)cc3)ccc2[nH]1 | -46.6% |
| COc1ccc(-c2cc3nccn3c(Nc3ncccc3C(N)=O)n2)cc1OC | -27.9% |
| C=CCCCCCCCCC(=O)O | -66.5% |
| CCCSc1ccc2[nH]c(NC(=O)OC)nc2c1 | -63.8% |
| CN1CCN(c2ccc3nc(-c4c(N)c5c(F)cccc5[nH]c4=O)[nH]c3c2)CC1 | -60.6% |
| Cc1nc(Nc2n[nH]c3c2CN(C(=O)N[C@H](CN(C)C)c2ccccc2)C3(C)C)c2sccc2n1 | -73.8% |
| CC(C)(C)c1[nH]cnc1/C=c1\[nH]c(=O)/c(=C/c2ccccc2)[nH]c1=O | -55.7% |
| FC(F)(F)Oc1ccc2nc(-c3ccc(OCCOCCOc4ccc(-c5nc6ccc(OC(F)(F)F)cc6[nH]5)nc4)cn3)[nH]c2c1 | -37.9% |
| NS(=O)(=O)OC[C@@H]1C[C@@H](n2ccc3c(N[C@H]4CCc5ccccc54)ncnc32)C[C@@H]1O | -78% |
| NNc1nncc2ccccc12 | -46.5% |
| CC1(C)CC(=O)c2c(C(F)(F)F)nn(-c3ccc(C(N)=O)c(N[C@H]4CC[C@H](OC(=O)CN)CC4)c3)c2C1 | -89.4% and -91.3% and -87.7% |
| O=C(c1cn(Cc2cncn2Cc2ccc(Br)cc2)cc1-c1cccc2ccccc12)N1CCOCC1 | -42.8% |
| CCNC(=O)Nc1ccc(-c2nc3c(c(N4CCOC[C@@H]4C)n2)CCN(C2COC2)C3)cc1 | -36.7% |
| COC(=O)C1=C(C)NC(C)=C(C(=O)OC2CCCN(Cc3ccccc3)C2)C1c1cccc([N+](=O)[O-])c1 (configuration not stated) | -85.8% |
| S=c1[nH]cnc2nc[nH]c12 | -51.6% |
| CC(C)c1ccc(NC(=O)Cn2cnc3c2c(=O)n(C)c(=O)n3C)cc1 | -55.3% |
| O=C(/C=C/c1ccc(CN(CCO)CCc2c[nH]c3ccccc23)cc1)NO | -95.4% |
| CNC(=O)CN1CCC(Oc2cc3c(Nc4cccc(Cl)c4F)ncnc3cc2OC)CC1 | -41.9% |
| COC(=O)c1ccccc1-c1c2ccc(=N)cc-2oc2cc(N)ccc12 | -44.3% |
| CC[C@H](C)[C@@H]([C@@H](CC(=O)N1CCC[C@H]1[C@H](OC)[C@@H](C)C(=O)N[C@@H](Cc1ccccc1)c1nccs1)OC)N(C)C(=O)[C@@H](NC(=O)[C@H](C(C)C)N(C)C)C(C)C | -55.7% |
| CC[C@]1(O)C[C@H]2CN(CCc3c([nH]c4ccccc34)[C@@](C(=O)OC)(c3cc4c(cc3OC)N(C=O)[C@H]3[C@@](O)(C(=O)OC)[C@H](OC(C)=O)[C@]5(CC)C=CCN6CC[C@]43[C@@H]65)C2)C1 | -28.3% |
| CC(=O)[C@]1(O)Cc2c(O)c3c(c(O)c2[C@@H](O[C@H]2C[C@H](N)[C@H](O)[C@H](C)O2)C1)C(=O)c1ccccc1C3=O | -97.8% and -97.3% |
| CN1CCN(Cc2ccc(Nc3ncc(Cl)c(Nc4ccccc4S(=O)(=O)N(C)C)n3)cc2)CC1 | -94.8% |
| NC(=O)N1CCC(CC(=O)N2CCC([C@H]3c4ncc(Br)cc4CCc4cc(Cl)cc(Br)c43)CC2)CC1 | -51% |
| CC(C)N1CCN(c2ccc(OC[C@@H]3CO[C@@](Cn4cncn4)(c4ccc(Cl)cc4Cl)O3)cc2)CC1 | -68% |
| CNC(=O)c1ccccc1Nc1nc(Nc2ccc(N3CCOCC3)cc2OC)ncc1Cl | -73.1% |
| Cn1c(=O)c(F)c(Nc2ccc(I)cc2F)c2c(=O)n(C[C@@H](O)CO)cnc21 | -86.8% |
| COc1cc(OC)c(/C=C/S(=O)(=O)Cc2ccc(OC)c(NCC(=O)O)c2)c(OC)c1 | -58.2% |
| C=CC(=O)Nc1cc2c(Nc3ccc(F)c(Cl)c3)ncnc2cc1C#CC(C)(C)N1CCN(C)CC1 | -94.8% |
| COc1cc(NC(=O)Nc2cccc(CNC(=O)O[C@H]3CCOC3)c2)ccc1-c1cnco1 | -41.5% |

Test system: HT29 sg-Ctrl (RNF43 wildtype)
Test: as above
Conditions: 5 µM; 96 h
Procedure: as §1

| Structure (SMILES) | cell viability activity |
| --- | --- |
| COC(=O)Nc1nc2cc(C(=O)c3ccc(F)cc3)ccc2[nH]1 | -51.2% |
| COc1ccc(-c2cc3nccn3c(Nc3ncccc3C(N)=O)n2)cc1OC | -32.6% |
| C=CCCCCCCCCC(=O)O | -72% |
| CCCSc1ccc2[nH]c(NC(=O)OC)nc2c1 | -76.8% |
| Cc1nc(NC(=O)N2CCC[C@H]2C(N)=O)sc1-c1ccnc(C(C)(C)C(F)(F)F)c1 | -16% |
| CN1CCN(c2ccc3nc(-c4c(N)c5c(F)cccc5[nH]c4=O)[nH]c3c2)CC1 | -77.6% |
| Cc1nc(Nc2n[nH]c3c2CN(C(=O)N[C@H](CN(C)C)c2ccccc2)C3(C)C)c2sccc2n1 | -79.1% |
| CC(C)(C)c1[nH]cnc1/C=c1\[nH]c(=O)/c(=C/c2ccccc2)[nH]c1=O | -54% |
| FC(F)(F)Oc1ccc2nc(-c3ccc(OCCOCCOc4ccc(-c5nc6ccc(OC(F)(F)F)cc6[nH]5)nc4)cn3)[nH]c2c1 | -16% |
| NS(=O)(=O)OC[C@@H]1C[C@@H](n2ccc3c(N[C@H]4CCc5ccccc54)ncnc32)C[C@@H]1O | -63.2% |
| NNc1nncc2ccccc12 | -40.8% |
| CC1(C)CC(=O)c2c(C(F)(F)F)nn(-c3ccc(C(N)=O)c(N[C@H]4CC[C@H](OC(=O)CN)CC4)c3)c2C1 | -84.8% and -87.4% and -83.8% |
| CSc1ccccc1Nc1nc(N2CCNCC2)nc2c(NCC3CC3)ncnc12 | -94.6% |
| O=C(c1cn(Cc2cncn2Cc2ccc(Br)cc2)cc1-c1cccc2ccccc12)N1CCOCC1 | -38.5% |
| CCNC(=O)Nc1ccc(-c2nc3c(c(N4CCOC[C@@H]4C)n2)CCN(C2COC2)C3)cc1 | -22% |
| COC(=O)C1=C(C)NC(C)=C(C(=O)OC2CCCN(Cc3ccccc3)C2)C1c1cccc([N+](=O)[O-])c1 (configuration not stated) | -85.6% |
| CCN(CC)CCNC(=O)c1c(C)[nH]c(/C=C2\C(=O)Nc3ccc(F)cc32)c1C | -99.2% |
| S=c1[nH]cnc2nc[nH]c12 | -49.4% |
| CC(C)c1ccc(NC(=O)Cn2cnc3c2c(=O)n(C)c(=O)n3C)cc1 | -23.8% |

| Structure (SMILES) | cell viability activity |
| --- | --- |
| O=C(/C=C/c1ccc(CN(CCO)CCc2c[nH]c3ccccc23)cc1)NO | -92.2% |
| CNC(=O)CN1CCC(Oc2cc3c(Nc4cccc(Cl)c4F)ncnc3cc2OC)CC1 | -24.1% |
| COC(=O)[C@H]1[C@H]2C[C@@H]3c4[nH]c5cc(OC)ccc5c4CCN3C[C@H]2C[C@@H](OC(=O)c2cc(OC)c(OC)c(OC)c2)[C@@H]1OC | -40.7% |
| COC(=O)c1ccccc1-c1c2ccc(=N)cc-2oc2cc(N)ccc12 | -37.4% |
| CC[C@H](C)[C@@H]([C@@H](CC(=O)N1CCC[C@H]1[C@H](OC)[C@@H](C)C(=O)N[C@@H](Cc1ccccc1)c1nccs1)OC)N(C)C(=O)[C@@H](NC(=O)[C@H](C(C)C)N(C)C)C(C)C | -43% |
| CC[C@]1(O)C[C@H]2CN(CCc3c([nH]c4ccccc34)[C@@](C(=O)OC)(c3cc4c(cc3OC)N(C=O)[C@H]3[C@@](O)(C(=O)OC)[C@H](OC(C)=O)[C@]5(CC)C=CCN6CC[C@]43[C@@H]65)C2)C1 | -54.5% |
| CC(C)(C#N)c1ccc(N2C(=O)OCc3cnc4ccc(-c5cnc6ccccc6c5)cc4c32)cc1 | -20% |
| CC(=O)[C@]1(O)Cc2c(O)c3c(c(O)c2[C@@H](O[C@H]2C[C@H](N)[C@H](O)[C@H](C)O2)C1)C(=O)c1ccccc1C3=O | -93% and -97.3% |
| CN1CCN(Cc2ccc(Nc3ncc(Cl)c(Nc4ccccc4S(=O)(=O)N(C)C)n3)cc2)CC1 | -96.1% |
| Nc1ccc(-c2cccc3c(=O)cc(N4CCOCC4)oc23)cc1 | -76.6% |
| NC(=O)N1CCC(CC(=O)N2CCC([C@H]3c4ncc(Br)cc4CCc4cc(Cl)cc(Br)c43)CC2)CC1 | -56.6% |
| CC(C)N1CCN(c2ccc(OC[C@@H]3CO[C@@](Cn4cncn4)(c4ccc(Cl)cc4Cl)O3)cc2)CC1 | -76% |
| CNC(=O)c1ccccc1Nc1nc(Nc2ccc(N3CCOCC3)cc2OC)ncc1Cl | -70.3% |
| CN(C)CCCCC(=O)Nc1ccc(NC(=S)NC(=O)c2ccc(C(C)(C)C)cc2)cc1 | -91.9% |
| Cn1c(=O)c(F)c(Nc2ccc(I)cc2F)c2c(=O)n(C[C@@H](O)CO)cnc21 | -90.5% |
| COc1cc(OC)c(/C=C/S(=O)(=O)Cc2ccc(OC)c(NCC(=O)O)c2)c(OC)c1 | -54.8% |
| C=CC(=O)Nc1cc2c(Nc3ccc(F)c(Cl)c3)ncnc2cc1C#CC(C)(C)N1CCN(C)CC1 | -86.1% |
| COc1cc(NC(=O)Nc2cccc(CNC(=O)O[C@H]3CCOC3)c2)ccc1-c1cnco1 | -23.6% |

Source: the supplement of paper PMC9177965
